High-throughput results (PubChem)
MITF act: activators of MITF-driven TRPM1 promoter activity in SK-MEL-5 cells | activation, % at 12.5 µM | AID 588334 | SK-MEL-5 TRPM1-promoter luciferase, 24 h; % of positive control, neutral wells = 0 | 0.75% of 300,000 active;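 active means mean activation of at least 80% with every replicate also reaching 80%; inconclusive means mean reaches 80% but some replicate falls short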;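 further: 0% = neutral control wells and 100% = parthenolide positive control wells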
HIV Env fusion: blocks HIV Env-driven cell-cell fusion | 1.1% of 360,000 active | HeLa-JRFL Env/CEM21 cell fusion, luciferase | inhibition, % at 12.3 µM;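 active means mean replicate inhibition score of at least 50 and every replicate individually at or above 50; inconclusive means only one of the two criteria met; inactive means mean below 50 and not all replicates reaching 50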;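 further: 0% = plate neutral controls and 100% = maraviroc near 300 nM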
Wnt act: activators of Wnt/beta-catenin signaling | Wnt/beta-catenin reporter cell assay, activator, plate reader | activation, % at 9.35 µM | 1.2% of 300,000 active | AID 743398; in the data active means activation above about 30%, passing the limit was not always enough; inconclusive means no clear call, values can overlap the other calls;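 further: 0% = neutral control wells and 100% = positive control wells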
miR122 inh: blocks miR-122 activity in Huh7 sensor cells; Huh7 miR-122 Renilla luciferase sensor, 48 h; neutral wells = 0, positive control = 100; activation (reporter increase), % at 12.5 µM; 0.3% of 340,000 active; AID 602342;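 active means mean replicate activation score at least 90 and every replicate individually at or above 90; inconclusive means only one of the two criteria met; inactive means neither criterion met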;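 further: higher luciferase means less miR-122 activity so hits act as miR-122 inhibitors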
esBAF inh: SWI/SNF esBAF complex inhibition | reporter increase, % at 12.5 µM | mouse ES cells, Bmi1-luciferase knock-in reporter, 24 h; 100% = twice the neutral-well signal | AID 602393 | 2% of 350,000 active; in the data active means activation above about 40%; inconclusive means no clear call, values can overlap the other calls;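 further: 0% = median of the plate's neutral control wells and 100% = double that signal; a rise in the Bmi1 reporter signal indicates esBAF inhibition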
Starred values were filed as active, the others as inactive; i = inactive; ? = inconclusive; nt = no result given; [ ] = remark or other dose. Rows were chosen to be rich in hits. Some 3.4% of all compounds tested hit in one or more screens of this group.

SMILES	MITF act	HIV Env fusion	Wnt act	miR122 inh	esBAF inh
Cc1cc(Nc2cccc(Br)c2)c2ccccc2n1	nt	66.2*	-1.5	nt	nt
O=C(OCc1ccccc1F)c1ccc2c(c1)-c1ccccc1C2=O	?	nt	-1.3	6.5	44.2*
C=CC[C@H](CC(=O)NCCO)C(=O)N[C@@H](COC(=O)[C@@H](CC=C)Cc1ccc(F)cc1)Cc1ccccc1	-12.3	79.5*	-3.2	-4.0	3.8
O=C(CSc1nnc(Cc2ccccc2)n1Cc1ccco1)NC12CC3CC(CC(C3)C1)C2	6.6	57.6*	nt	9.6	12.5
C[C@@H]1CN([C@@H](C)CO)C(=O)c2cccc(NC(=O)C3CCCCC3)c2O[C@H]1CN(C)Cc1ccc(C(F)(F)F)cc1	nt	nt	nt	51.6[16.7 µM]	1.7
c1ccc2c(c1)oc1c(NCCCn3ccnc3)ncnc12	-15.6	nt	nt	-2.4	nt
COc1ccc(C(=O)O/N=C(\N)c2ccc(Cl)cc2)cc1	89.4*	-100.6	37.1*	5.0	?
CCC(=O)Nc1nnc(/C=C/c2ccccc2)s1	76.1	-30.5	1.2	-3.9	60.7*
CC(C)(C)OC(=O)C1=CC[C@@H](c2ccc(Cl)c(Cl)c2)N(S(=O)(=O)c2ccc(F)cc2)[C@H]1c1cccc(F)c1	nt	92.7*	-2.9	-3.6	-2.3
Cc1ccc(S(=O)(=O)N(C)C[C@@H]2Oc3ccc(NC(=O)Cc4ccccc4)cc3CC(=O)N([C@@H](C)CO)C[C@H]2C)cc1	nt	11.7[16.7 µM]	nt	-2.0[16.7 µM]	0.0
C[C@@H]1CN([C@H](C)CO)C(=O)c2cc(NC(=O)Nc3cccc4ccccc34)ccc2O[C@H]1CN(C)S(=O)(=O)c1cccs1	nt	nt	nt	-0.7[16.7 µM]	-2.7
COc1ccc(S(=O)(=O)Nc2cc3c4c(oc3c3ccccc23)CCCC4=O)cc1	-36.5	nt	nt	127.5*	-6.2
COc1ccc(Nc2oc(COc3cccc(C)c3)nc2C#N)cc1	20.6	39.0	42.7*	-9.0	-11.5
CC(C)C#Cc1ccc2c(c1)O[C@@H](CN(C)C(=O)C1CCCCC1)[C@H](C)CN([C@H](C)CO)S2(=O)=O	nt	57.8*[16.7 µM]	nt	-5.3[16.7 µM]	2.6
CNC(=O)C[C@@H]1CC[C@@H]2[C@@H](COc3ccc(NC(=O)Nc4cccc(C)c4)cc3C(=O)N2C)O1	nt	nt	nt	-6.7[16.7 µM]	0.4
C[C@@H]1CCCCO[C@H](CN(C)C)[C@@H](C)CN([C@@H](C)CO)C(=O)c2cc(NC(=O)NC3CCCCC3)ccc2O1	nt	8.0[16.7 µM]	nt	1.5[16.7 µM]	-2.7
O=C(NC1=NCCS1)Nc1ccccc1	40.8	-84.0	42.4*	-6.3	nt
O=C(COC(=O)Cn1cnc2ccccc21)Nc1ccc2c(c1)C(=O)c1ccccc1C2=O	27.1	-89.8	59.2*	nt	nt
Cc1ccc(C(=O)Nc2cccc(Oc3ccccc3)c2)o1	89.7*	nt	nt	-3.0	68.5*
C[C@@H]1CN([C@@H](C)CO)C(=O)Cc2cc(NS(C)(=O)=O)ccc2O[C@H]1CN(C)CC1CC1	nt	2.2[16.7 µM]	nt	-4.3[16.7 µM]	5.9
CNc1nc(-c2ccc3c(c2)CCN3C(=O)c2ccc(F)cc2)cs1	32.6	-32.2	-3.8	-9.3	51.7*
CCc1ccc(-c2nc(CSCC(=O)N3CCN(c4ccccn4)CC3)c(C)o2)cc1	nt	85.6*	nt	-15.6	-54.1
C[C@@H]1CN([C@H](C)CO)C(=O)c2cccc(NC(=O)C3CC3)c2O[C@@H]1CN(C)S(=O)(=O)c1cn(C)cn1	nt	-17.5[16.7 µM]	nt	-6.7[16.7 µM]	-5.1
CSc1nc2sc3c(c2c(=O)[nH]1)CCC(C)C3 (configuration not stated)	33.1	-46.6	nt	nt	62.1*
CCOC(=O)CN(C(=O)CSc1nnnn1C)c1ccccc1	-4.0	70.7*	-2.8	1.6	1.5
SMILES	MITF act	HIV Env fusion	Wnt act	miR122 inh	esBAF inh
CO[C@H]1CC[C@@H]2CCN(C)C(=O)[C@@H](C)N(C)C(=O)c3cc(C#N)ccc3OC[C@@H]1O2	nt	3.7[16.7 µM]	nt	nt	-0.7
C[C@@H]1CN([C@H](C)CO)C(=O)c2cccc(NC(=O)c3ccncc3)c2O[C@H]1CN(C)Cc1ccc(C(F)(F)F)cc1	nt	16.1[16.7 µM]	nt	69.2[16.7 µM]	7.9
CC(C)CNC(=O)COC(=O)c1c2c(nc3ccccc13)/C(=C\c1cccs1)CC2	12.2	2.0	15.5	-13.1	54.7*
CC1CCC(NC(=O)C2CCN(c3c4c(nc5ncnn35)CCC4)CC2)CC1 (configuration not stated)	nt	nt	nt	-4.1	41.3*
COC(=O)/C(=C1/Oc2ccc(C(C)(C)C)cc2S1)C(F)(F)F	71.5	-46.9	37.5*	nt	nt
COCC(=O)N(C)C[C@@H]1Oc2ncc(C#CC(C)(C)O)cc2C(=O)N([C@H](C)CO)C[C@@H]1C	nt	nt	nt	-7.0[16.7 µM]	-6.7
C[C@H]1CCCCO[C@H](CN(C)C(=O)C2CCCCC2)[C@@H](C)CN([C@@H](C)CO)C(=O)c2cc(N(C)C)ccc2O1	nt	-2.6[16.7 µM]	nt	-3.2[16.7 µM]	-1.2
COC(=O)c1c(NC(C)=O)sc(C(=O)Nc2ccccc2)c1C	35.5	-0.1	13.3	-14.8	31.0
CC(=O)Nc1ccc(NC(=O)COc2ccc(Cl)cc2Cl)cc1	nt	-10.2	0.9	-1.1	22.0
CCOc1ccccc1C(=O)NCC(=O)OCc1csc(CC(=O)Nc2ccc(C)cc2)n1	24.9	nt	5.4	nt	56.1*
CCc1ccc([C@H]2[C@@H]3C(=O)C[C@@H]4C(=O)N(C5CCCCC5)C(=O)[C@@H]4[C@@H]3CN2S(=O)(=O)c2ccc(C)cc2)cc1	nt	155.3*	-2.1	-6.0	-2.6
CCS(=O)(=O)c1ccc2oc(Nc3ccc(OC)c(OC)c3)nc2c1	13.2	2.0	-1.0	-4.0	1.8
COCCn1c(C)cc(C(=O)CSc2n[nH]c(N)n2)c1C	16.8	-29.0	4.8	-1.5	2.2
CC(=O)c1c(C)[nH]c(C(=O)Nc2ccc(Cl)cc2F)c1C	74.9	-78.4	19.9	22.7	27.6
CN(C(=S)NCCN1CCOCC1)C(c1ccccc1)c1ccccc1	-4.7	5.3	41.8*	nt	nt
COc1ccccc1CNC(=O)Cn1cccc1C(=O)c1ccccc1	29.0	-7.4	3.0	-2.8	30.8
O=C(NCC1CCCO1)Nc1cc(Cl)cc(Cl)c1 (configuration not stated)	32.7	8.9	2.3	nt	nt
CCCNC(=O)N(C)C[C@@H]1Oc2ncc(C#CC3(O)CCCC3)cc2C(=O)N([C@H](C)CO)C[C@@H]1C	nt	-12.5[16.7 µM]	nt	1.1[16.7 µM]	7.8
c1ccc(Nc2nc(N3CCCC3)nc(N3CCOCC3)n2)cc1	20.7	61.5*	0.4	nt	-8.4
COc1ccc(S(=O)(=O)Nc2ccc3c(c2)CC(=O)N([C@@H](C)CO)C[C@H](C)[C@H](CN(C)S(=O)(=O)c2ccc(F)cc2)O3)cc1	nt	65.6*[16.7 µM]	nt	-7.6[16.7 µM]	1.5
Cc1cc(/C=C(\C#N)C(=O)NCc2cccs2)c(C)n1-c1ccccc1F	64.8	-175.5	51.7*	3.4	38.8
Cc1noc(C)c1NC(=O)N[C@H]1CC[C@@H](CC(=O)N2CCCCC2)O[C@H]1CO	nt	-11.1[16.7 µM]	nt	nt	2.8
C[C@@H]1CN([C@H](C)CO)C(=O)c2c(c3ccccc3n2C)-c2ccccc2CO[C@H]1CN(C)Cc1ccc(C(F)(F)F)cc1	nt	?	-12.8	-3.5	3.1
Oc1ccccc1/C=N/N1CCCCC1	38.4	2.3	5.4	nt	nt
C[C@H](CO)N1C[C@H](C)[C@@H](CN(C)CC2CCCC2)Oc2cc(C3=CCCCC3)ccc2S1(=O)=O	nt	56.3*[16.7 µM]	nt	83.9[16.7 µM]	-4.3
Cc1ccc(S(=O)(=O)N[C@@H]2CC[C@@H](CCNC(=O)c3ccccc3F)O[C@@H]2CO)cc1	nt	14.9[16.7 µM]	nt	-4.5[16.7 µM]	-1.7
NC(=O)c1ccccc1OCC(=O)Nc1ccc2c(c1)CCC2	93.1*	-21.0	26.5	-5.1	97.4*
O=C1[C@H]2[C@@H](c3ccc(F)cc3)N3C(=O)N(c4cccc(Br)c4)C(=O)[C@@]3(Cc3ccccc3)[C@H]2C(=O)N1C1CCCCC1	1.7	107.4*	-10.7	5.7	4.1
O=C(/C=C/C=C/c1ccc2c(c1)OCO2)N1CCCCC1	97.8*	nt	0.9	-9.6	50.7*
